Molecules are shown by their SMILES. Active and inactive are the calls of the source. Calls follow the shape of the dose curve; as a rule, active = well fitted activation curve with a large enough effect in the repeat runs; inconclusive = weak or mixed curves; inactive = flat fitted curve, though single readings scatter.
% is scaled to controls: 0 for no effect and ±100 for the full control effect.

In the assay the target is KiSS-1 receptor (Homo sapiens) (UniProt Q969F8). The assay is described as follows: Human kisspeptin (KISS1R) small molecule agonists, calcium flux assay in KISS1R-HEK293 cells (AID 1920064). The following applies: KISS1R-HEK293, calcium flux fluorescence, agonist; series mostly up to 76.8 µM. From the text: National Center for Advancing Translational Sciences [NCATS]
Chain of KiSS-1 receptor (Homo sapiens) (Q969F8 whole entry, looked up): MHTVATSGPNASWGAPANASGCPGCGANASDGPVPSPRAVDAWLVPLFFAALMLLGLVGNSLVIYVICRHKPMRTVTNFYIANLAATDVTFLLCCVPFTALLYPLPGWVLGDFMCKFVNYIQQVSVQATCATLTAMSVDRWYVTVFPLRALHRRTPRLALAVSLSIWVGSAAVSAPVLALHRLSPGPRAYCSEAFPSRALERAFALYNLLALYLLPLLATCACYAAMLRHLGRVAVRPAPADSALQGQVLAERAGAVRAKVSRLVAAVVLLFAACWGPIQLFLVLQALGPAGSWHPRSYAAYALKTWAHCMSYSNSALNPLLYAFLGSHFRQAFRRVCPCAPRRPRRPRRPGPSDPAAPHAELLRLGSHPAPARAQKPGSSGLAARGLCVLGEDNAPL
Division of Preclinical Innovation [DPI]
U.S. Environmental Protection Agency [EPA]
National Institutes of Environmental Health Sciences [NIEHS]
National Toxicology Program [NTP]
U.S. Food and Drug Administration [FDA]
Kisspeptin and its receptor KISS1R play key roles in mammalian reproduction due to their involvement in the onset of puberty and control of the hypothalamic-pituitary-gonadal axis such as regulates GnRH release from the hypothalamus. The kisspeptin/KISS1R system also plays a direct role in peripheral organs (including the ovary, testis, uterus, and placenta) and is implicated in reproductive diseases such as miscarriage and polycystic ovary syndrome (PCOS). Abnormal KISS1R activity is associated with abnormal puberty, infertility, endometriosis, and hormone-dependent tumors. The KISS1 receptor (KISS1R, also called GPR54), a G-protein-coupled receptor (GPCR), acts (through phospholipase C) to increase intracellular inositol trisphosphate and then release intracellular calcium stores. Cell-based KISS1R-HEK293 assay is using HEK293 cells that have been genetically engineered to express the human KISS1R, which activity can be measured by calcium signaling. A compound/drug can activate (agonist) KISS1R that can be monitored by levels of intracellular calcium.
KISS1R-HEK293 cells developed by Codex Corp contain human KISS1R gene, which was stably integrated into HEK 293 cells. The compound activation can be detected by fluorescence intensity via calcium flux assay. This cell line has been used to screen the Tox21 10K compound library to identify agonists of KISS1R.
KISS1R-Hek293 cells were dispensed at 1500 cells/4uL/well in 1536-well black wall/clear bottom plates using a multidrop dispenser. After the assay plates were incubated at a 37 C/5% CO2 incubator for 18 hours, 4 microL of Calcium Dye Solution was added to each well. The plates were incubated at 37 C for 1 hour. And then 23 nL of compounds dissolved in DMSO, positive controls, or DMSO only was transferred to the assay plate by a pin tool station. The fluorescence intensity in the plates was measured using FDSS 7000EX kinetic plate reader with a filter set of Ex/Em=480/540 for 3 min at 1 sec intervals. Each test compound was measured at 15 concentrations and in triplicates.
In the case of `O=C(CCCCCCCCC#CI)Oc1ccccc1`, the result was inactive.

For the molecule `CN1C[C@H](C(=O)N[C@]2(C)O[C@@]3(O)[C@@H]4CCCN4C(=O)[C@H](Cc4ccccc4)N3C2=O)C[C@@H]2c3cccc4[nH]cc(c34)C[C@H]21`, the outcome was inactive. Still for that read-out and setting: the value for `C[C@H](CN1CCCC1)C(=O)c1ccc(C(F)(F)F)cc1` was “inactive”; that for `Cc1oc(-c2ccccc2)nc1CCOc1ccc(C[C@H](Nc2ccccc2C(=O)c2ccccc2)C(=O)O)cc1` was “inactive”. The same measure, in the same setting: for `COC(=O)CCc1ccc(OCC(O)CNC(C)C)cc1` (stereo not given) the value was “inactive”. On the same count and under the same terms, for `CCNC(=O)C(C)OC(=O)Nc1ccccc1` (stereo not given) the value was “inactive”; for `C[N+]1(CC2COC(c3ccccc3)(C3CCCCC3)O2)CCCCC1` (stereo not given), “inactive”. Take `O=C(Oc1ccccc1)c1ccccc1C(=O)Oc1ccccc1`: the result was inactive. Same read-out and setting: for `CC(C)=CCC/C(C)=C/C=N/O` the value was “inactive”; for `CC(C)OC(=O)c1ccccc1`, “inactive”; for `O=S(=O)(c1ccccc1)c1ccc(Cl)cc1`, “inactive”.

Take `CCCCCc1ccc(Cl)cc1`: the outcome was inactive. The same measure, in the same setting: for `OCCCO` the value was “inactive”. Consider `Cc1ccc(Cl)cc1Cl`, for which the result was inactive. The same measure, in the same setting: the value for `NC(=O)C1(N2CCCCC2)CCN(CCCC(=O)c2ccc(F)cc2)CC1` was “inactive”; that for `CCCCCCCCCCCCCCCC/C=C/C1CC(=O)OC1=O` (stereo not given) was “inactive”; that for `CCOC(=O)C(=O)OCC` was “inactive”. Turning to `CCCCNS(=O)(=O)c1ccc(C)cc1`, the outcome was inactive.

With `CCCCCCCCCCCCCC[n+]1ccccc1`, the outcome was inactive. As for `N#C[C@@H]1CC(F)(F)CN1C(=O)CNC1CC2CCC(C1)N2c1ncccn1` (stereo not given in full), the result was inactive.

On to `CC(C)(O)c1ccc(CNC(=O)c2cccnc2Oc2ccc3nonc3c2)cc1`, for which the outcome was inactive.

With `Cc1cccc(C)c1NC(=O)c1ccccc1C(=O)O`, the outcome was inactive.

Regarding `CC(C)C(=O)OCc1cccc(OC(=O)[C@@H]2N3C(=O)[C@@H](NC(=O)Cc4ccccc4)[C@H]3SC2(C)C)c1`, the outcome was inactive. `CCCCC(=O)OCC(=O)[C@H]1[C@H](C)C[C@H]2[C@@H]3C[C@H](F)C4=CC(=O)C=C[C@]4(C)[C@@]3(F)[C@@H](O)C[C@@]21C`: the result was inactive. Take `CC(=O)[C@H]1CC[C@H]2[C@@H]3C=CC4=CC(=O)CC[C@@]4(C)[C@@H]3CC[C@]12C`: the outcome was inactive. The same measure, in the same setting: the value for `CCCCC(CC)C(=O)OC(C)C` (stereo not given) was “inactive”; that for `CC(=O)Nc1ccc(C)cc1C` was “inactive”; that for `COCCOCC(OC)OC` was “inactive”. As to `CCCCNc1ccc(C(=O)OCCN(C)C)cc1`, the result was inactive. Still for that read-out and setting: for `O=C(O)c1cccc(O)c1` the value was “inactive”; for `CC(=O)CCc1ccc(O)cc1`, “inactive”; for `Nc1ccc(C(=O)O)c(O)c1`, “inactive”. With `C/C=C(\C)C=O`, the outcome was inactive. Same read-out and setting: the value for `CCOc1ccccc1O` was “inactive”; that for `COc1cc(C)ccc1O` was “inactive”. Still for that read-out and setting: for `C(=C/c1ccccc1)/c1ccccc1` the value was “inactive”; for `O=C(O)Cc1ccccc1Oc1ccc(Cl)cc1Cl`, “inactive”. `NS(=O)(=O)c1cc2c(cc1C(F)(F)F)NCNS2(=O)=O`: the outcome was inactive. The same measure, in the same setting: for `Cc1c(Cl)cccc1Nc1ccccc1C(=O)O` the value was “inactive”. Turning to `CC(C)Cn1cnc2c(N)nc3ccccc3c21`, the activation is 1.32% [at 15.8 µM] (inactive).

The record behind these values is PubChem BioAssay (Tox21).
